Source: PubChem BioAssay (National Center for Advancing Translational Sciences (NCATS))
Most compounds without a hit are left out; they make up all but 19% or so of the library.
TDP1 cell noCPT: qHTS for Inhibitors of human tyrosyl-DNA phosphodiesterase 1 (TDP1): qHTS in cells in absence of CPT | Potency, µM (highest dose often 46.2 µM), for the others: at the top dose activity change, negative = growth inhibition, actives largely listed as inhibitors | DT40 Tdp1-/- hTDP1 cells, no CPT, ATP luminescence, 48 h | hit rate 15% among 420,000; note: nearly all actives have a fitted effect of over 55% in size
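Camptothecin absent (DMSO only). Human TDP1-complemented DT40 knockout cells, 400 cells/well, 37 °C for minimum 48 hr; ATP measured via CellTiter-Glo, 30 min dark incubation, luminescence.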
HT1080-NT tox: kills 2HG-producing HT-1080-NT fibrosarcoma cells; hit rate 1.6% among 360,000; HT-1080-NT fibrosarcoma viability, CellTiter-Glo ATP luminescence, 48 h; Potency, µM (series often up to 46.1 µM), for the others: at the highest dose activity, negative = less viability, most hits filed as cytotoxic;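 note: NT is the 2HG producing partner of a matched IDH1 knockdown line; 0% = DMSO-treated cells and -100% = media-only wells without cells; nearly all actives have a fitted effect of over 55% in size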
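HT-1080-NT; 750 cells/well; 5% FBS RPMI; 48 h compound, 37 degrees C; CellTiter-Glo luminescence; curve fitting and curve-class assignment.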
KB-3-1 cytotox: KB-3-1 parental cell cytotoxicity. KB-3-1 viability, CellTiter-Glo ATP luminescence, 72 h. Potency, µM (highest dose often 46.1 µM), most hits filed as cytotoxic. hit rate 1.4% among 400,000. AID 1347075; note: nearly all actives have a fitted effect of over 60% in size
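KB-3-1 parental drug-naive adenocarcinoma cells in DMEM/10% FBS, incubated 72 h at 37 C with pin-transferred compounds across a concentration series. Viability by CellTiter-Glo luminescence; concentration-response curves fitted after normalization.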
KB-V1 cytotox: KB-V1 MDR subline cytotoxicity; KB-V1 MDR cells viability, CellTiter-Glo, 72 h; Potency, µM (doses to about 46.1 µM), actives largely listed as cytotoxic; hit rate 3.4% among 400,000; AID 1347076; note: nearly all actives have a fitted effect of over 60% in size
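Drug-selected KB-V1 cells, grown in DMEM lacking phenol red with 10% FBS, receive compound titrations; after three days at 37 degrees C, surviving cell ATP is quantified by CellTiter-Glo luminescence and responses normalized and curve-fitted.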
TDP1 cell CPT: growth inhibition of DT40 Tdp1-/-;hTDP1 cells with camptothecin (screen for TDP1 inhibitors); chicken DT40 Tdp1-/-;hTDP1 cells + 20 nM CPT, ATP luminescence, 48 h; hit rate 12% among 420,000; Potency, µM (doses to about 46.2 µM), for the others: at the highest dose activity change, negative = growth inhibition, most hits filed as inhibitors; note: nearly all actives have a fitted effect of over 55% in size
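Cell growth measured by CellTiter-Glo luminescence after a minimum 48 h, 37 C compound exposure with 20 nM CPT in Tdp1-knockout DT40 cells stably expressing hTDP1, seeded 400/well; qHTS titration format.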
HT1080 IDH1KD tx: kills HT-1080 cells with IDH1 knockdown. HT-1080 IDH1 knockdown viability, ATP luminescence, 48 h. Potency, µM (top dose mostly 46.1 µM), for the others: top-dose activity, negative = toxicity, usual class: cytotoxic. hit rate 2% among 360,000. AID 686971;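 note: 0% = DMSO wells and -100% = cell-free medium wells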
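Cytotoxicity counter-line: IDH1KD HT-1080, 48 h, CellTiter-Glo. Curves classed by r2, magnitude and activity.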
* hit, by the source's call; i = inactive; ? = inconclusive; nt = no result shown; [ ] = another dose, or the depositor's remark. Calls come from the whole dose curve; as a rule, active = well fitted curve in the direction sought with a large enough effect; inconclusive = small, poorly fitted or top-dose-only effect, or another doubt; inactive = no such curve, though single readings can be large; an effect the other way counts as inactive or inconclusive. Unless noted, % is set by controls: 0 for no effect and ±100 for the full control effect; potency is the fitted concentration of half-maximal effect.

SMILES | TDP1 cell noCPT | HT1080-NT tox | KB-3-1 cytotox | KB-V1 cytotox | TDP1 cell CPT | HT1080 IDH1KD tx
CN(C)CCCNS(=O)(=O)c1ccc(NC2CCCCCC2)c([N+](=O)[O-])c1 | 2.3µM* | ? | 18µM* | ? | 2.9µM* | ?
Cc1ccc(NC(=O)COc2cccnc2[N+](=O)[O-])cc1S(=O)(=O)N1CCCCC1 | 21µM* | -5% | i | ? | 13µM* | -11%
COc1cccc2c1Oc1ncccc1N(c1ccc(C(=O)NCc3cccc(C)c3)s1)C2 | ? | nt | i | i | ? | nt
C[C@H](CO)N1C[C@H](C)[C@H](CN(C)C(=O)Nc2cccc(C(F)(F)F)c2)OCc2cnnn2CCCC1=O | -28% | 1% | i | i | -12% | 6%
COc1cc(/C=C(\C#N)C(=O)Nc2cccc(C(=O)O)c2)ccc1OCc1ccc(F)cc1 | -11% | -7% | i | i | -5% | 4%
CCc1ccccc1NC(=O)CN1CCCN(Cc2cc(C)ccc2C)S1(=O)=O | 16µM* | nt | i | i | 15µM* | nt
Cc1ccc(-n2nc3c(=O)n(CCCC(=O)NC(C)c4ccccc4)nc(C)c3c2C)cc1 (stereo unspecified) | ? | nt | nt | nt | -23% | nt
CCCc1cc(=O)[nH]c(SCC(=O)Nc2ccc(OC(F)F)cc2)n1 | -14% | -9% | i | i | -9% | -27%
CC(C)CCN1C(=O)c2ccc(C(=O)Nc3ccc(Br)cc3C(=O)O)cc2C1=O | 0% | -1% | i | i | -1% | 3%
CSCCC(NS(=O)(=O)c1ccccc1F)C(=O)N1CCCCCCC1 (stereo unspecified) | -17% | 0% | i | i | ? | 8%
Cc1ccc(CNc2ncnc3c2cnn3C2CCCCO2)cc1 (stereo unspecified) | -24% | 2% | i | i | -11% | 1%
O=c1c2ccccc2nc2n1CC/C2=C/N1CCN(c2cccc(C(F)(F)F)c2)CC1 | ? | ? | i | i | 18µM* | 0%[9.24 µM]
Cc1noc(/C=C/N(C)C)c1S(=O)(=O)N1CCCC(C(=O)NC(C)c2ccccc2)C1 (stereo unspecified) | -17% | 0% | i | i | -16% | 0%
CCCN1CNc2c(c(=O)[nH]c(=S)n2CCC(C)(C)C)C1 | 13µM* | -10% | nt | nt | ? | -15%
COc1cccc(C2=N/C(=C\N(C)C)C(=O)O2)c1 | 23µM* | 15% | i | i | ? | 13%
C[C@@H](c1ccccc1)N1C[C@@H](COCc2ccccc2)Oc2cc(N3CCC[C@H]3CO)ccc2S1(=O)=O | 21µM* | -1% | i | i | ? | -22%
O=C(CN1C(=O)c2cccc([N+](=O)[O-])c2C1=O)OCC(=O)N1CCCCC1 | 3% | -1% | i | i | 1% | -1%
O=C(Nc1c(-c2ccccc2)nc2sccn12)c1ccccc1 | ? | 12% | i | i | ? | -2%
C/C(=N\NC(=O)c1ccc(Cl)cc1)c1ccccn1 | 0.52µM* | ? | ? | ? | 0.58µM* | ?
COCCCNC(=O)c1sc2nc(C)c(C(=O)Nc3ccc(C)cc3C)c(-c3ccc(Cl)cc3)c2c1N | ? | nt | i | i | ? | nt
O=C1CC(c2ccccc2)CC2=C1C(c1ccccn1)Nc1ccccc1N2 (stereo unspecified) | 3% | 5% | i | i | 1% | -17%
CCCSc1ncc(Cl)c(C(=O)Nc2sc3c(c2C(=O)OC)CCCC3)n1 | 17% | nt | ? | ? | 5% | nt
